From PubChem BioAssay come the findings set out here.

As usually defined, the inhibition is the relative decrease from the control value, in per cent.

A number with no mark means an inactive call. This is one part of the list. Active and inactive are the calls of the source.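 Rule for the calls, unless noted: active = inhibition above the hit cutoff set in the earlier primary screen (cut at about 27% in these data); inactive = the rest.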

Experiment [1] deals with HIV-1 integrase (multimerization). Put plainly: HIV-1 IN multimer formation enhancers, counter-screen for LEDGF/p75 integration inhibitor project, biochemical, TR-FRET (AID 1053131; in the data active = activation above about 8.9%). As to conditions: TR-FRET HIV-1 integrase multimerization, at 7.7 µM, hits give high values. (In general: Counterscreens check selectivity or assay interference.)
Experiment [2] in a line: TR-FRET optical interference artefacts, confirmation, artefact control for LEDGF/p75-dependent integration inhibitor project, biochemical, HIV-1 IN multimerization (AID 1053135;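 active = inhibition above the mean over all tested compounds plus 3 SD, which no compound reached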;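 note: 0% = integrase with antibodies and DMSO and 100% = antibodies without integrase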). The conditions noted are these: TR-FRET optical interference counterscreen, at 7.7 µM, hits give high values. (In general: TR-FRET usually uses a lanthanide donor and a delayed reading to cut background.)

Experiment [3] relates to HIV-1 integrase / human LEDGF/p75 complex. Put plainly: inhibitors of HIV-1 IN-LEDGF/p75 DNA integration, confirmation, biochemical, TR-FRET (AID 1053136; in the data active = inhibition above about 14%). As to conditions: TR-FRET LEDGF/p75-dependent HIV-1 integration, at 3.7 µM, hits give high values.
For experiment [4], the target named is Protein phosphatase methylesterase 1 (Homo sapiens) (UniProt Q9Y570). Put plainly: PME-1 inhibitor activity retest, confirmation, biochemical, fluorescence polarization, FP-Rh probe, triplicate (AID 2171).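 Note: 0% = enzyme with DMSO and 100% = wells lacking PME-1.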 As to conditions: recombinant PME-1, FP-Rh probe fluorescence polarization; at 5.9 µM; hits give high values. (In fluorescence polarisation assays a small probe gives low polarisation when free and higher when bound to something large.)

The target of experiment [5] is Peroxisome proliferator-activated receptor gamma (Homo sapiens) (UniProt P37231). The experiment is described as follows: agonists of PPARgamma SRC-2 coactivator recruitment, confirmation, biochemical, HTS (AID 1297; in the data active = activation above about 22%;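 note: 0% = vehicle alone and 100% = reference agonist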). The conditions noted are these: biochemical SRC-2 recruitment by PPARgamma; at 8 µM; hits give high values.
For experiment [6] the target is unchanged. The experiment is described as follows: PPARgamma agonists recruiting SRC-1 coactivator, confirmation, biochemical (AID 1300; in the data active = activation above about 20%;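 note: 0% = vehicle wells and 100% = reference agonist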). As to conditions: PPARgamma–SRC-1 coactivator recruitment biochemical assay; at 8 µM; hits give high values.
Experiment [7] deals with Peroxisome proliferator-activated receptor gamma (Homo sapiens) + Nuclear receptor coactivator 3 (Homo sapiens) (UniProt P37231+Q9Y6Q9). The experiment is described as follows: PPARgamma-driven SRC-3 coactivator recruitment agonists, confirmation, biochemical (AID 1301; in the data active = activation above about 24%;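 note: 0% = vehicle wells and 100% = reference agonist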). As to conditions: biochemical PPARgamma-SRC-3 coactivator recruitment, agonist mode; at 8 µM; hits give high values.

The target of experiment [8] is (Lyso)-N-acylphosphatidylethanolamine lipase (Mus musculus) (UniProt Q8VD66). Put plainly: ABHD4 inhibitors, retest, confirmation, biochemical, fluorescence polarization, mouse (AID 720658;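 active = mean inhibition across replicates above the hit cutoff set in the primary screen, cut at about 30% in these data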;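 note: 0% = wild-type ABHD4 with DMSO and 100% = catalytically dead S159A mutant with DMSO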). As to conditions: purified mABHD4, FP-Rh probe fluorescence polarization; at 8.92 µM; hits give high values.
The test system of experiment [9] is TLR4-MyD88 interaction (human), BLA complementation. The experiment is described as follows: TLR4-MyD88 association inhibitors, retest, confirmation, cell-based, HeLa CL3-4, BLA complementation, FRET ratio (AID 941;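 active = mean inhibition across three repeat runs above about 25% carried over from the earlier screen, limit read from the data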;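 note: plate controls were DMSO only for no effect and clavulanic acid blocking BLA at full dose for full effect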). As to conditions: CCF4 FRET ratio, at 8.4 µM, hits give high values.
Experiment [10] is described as follows: inhibitors of full-length beta-lactamase reporter, confirmation, artefact control for TLR4-MyD88 binding inhibitor project, cell-based, HeLa, full-length BLA, CCF4 FRET ratio (AID 1237;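 active = mean inhibition over three repeats above about 26% taken from the earlier screen, limit read from the data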;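 note: HeLa cells stably expressing beta-lactamase reporter as counterscreen for TLR4-MyD88 inhibitors; 0% = DMSO and 100% = clavulanic acid full inhibition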). The conditions noted are these: at 8.4 µM, hits give high values.
Experiment [11] is described as follows: KLF5 expression inhibitors, confirmation, DLD-1 cells, luminescence (AID 1834;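 active = inhibition above a set limit taken from the earlier primary screen, cut at about 63% in these data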;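 note: 0% = DMSO wells and 100% = LY294002 at 200 µM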). The conditions noted are these: DLD-1 KLF5 promoter firefly luciferase reporter, at 4 µM, hits give high values.
Experiment [12] in a line: cytotoxicity in rat IEC-6 cells, cytotoxicity control for KLF5 inhibitor project, cell-based, luminescence, triplicate (AID 1905; in the data active = inhibition above about 23%;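 note: cells exposed to compounds for 48 hours before viability read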). The conditions noted are these: IEC-6 rat intestinal cells, viability luminescence; at 4 µM; hits give high values.
Experiment [13] has as its target Nuclear receptor coactivator 3 (Homo sapiens) (UniProt Q9Y6Q9). Put plainly: SRC3 coactivator transcriptional activity inhibitors, confirmation, cell-based, luminescence, quadruplicate (AID 588792;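 active = mean inhibition over 43.08%, the solvent-only control mean plus 3 SD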;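 note: 0% = DMSO treated cells and 100% = gossypol at 36 µM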). As to conditions: HEK293 GAL4-SRC3 luciferase reporter, at 3.6 µM, hits give high values.
Experiment [14] has as its system transactivating tegument protein VP16 (Human herpesvirus 1), Gal4-VP16 luciferase reporter. The experiment is described as follows: VP16 transactivation inhibitors, counter-screen for SRC3 inhibitor project, cell-based, luminescence, high throughput (AID 588794; in the data active = inhibition above about 30%). As to conditions: mammalian cells, VP16-driven luciferase reporter luminescence; at 3.6 µM; hits give high values.

Experiment [15] concerns the target Nuclear receptor coactivator 1 (Homo sapiens) (UniProt Q15788). The experiment is described as follows: SRC1 coactivator transcriptional activity inhibitors, confirmation, cell-based, luminescence, quadruplicate (AID 588820;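 active = mean inhibition above 46.68%, the untreated control wells mean plus 3 SD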;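 note: 0% = DMSO wells and 100% = gossypol 36 µM treated wells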). As to conditions: HEK293 GAL4-SRC1 luciferase reporter, at 3.6 µM, hits give high values.
A short description of experiment [16]: VP16 transactivation inhibitors, counter-screen for SRC1 inhibitor project, cell-based, luminescence, high throughput (AID 588824; in the data active = inhibition above about 25%). The conditions noted are these: cell-based VP16 transactivation luciferase luminescence; at 3.6 µM; hits give high values.
Experiment [17] deals with Photoreceptor-specific nuclear receptor (Homo sapiens) (UniProt Q9Y5X4). Put plainly: NR2E3 agonist confirmation in cells, cell-based, luminescence, CHO-S two-hybrid (AID 624378;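 active = average inhibition above a cutoff equal to the mean inhibition of all tested compounds plus one SD, cut at about 70% in these data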;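 note: 0% = DMSO in NR2E3 cells and 100% = DMSO in cells lacking NR2E3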). The conditions noted are these: CHO-S mammalian two-hybrid NR2E3-NCOR, luciferase luminescence; at 3.98 µM; hits give high values.
A short description of experiment [18]: GAL4-VP16 reporter modulators, confirmation, counter-screen for NR2E3 agonist project, cell-based, luminescence, CHO-S, high throughput (AID 624379;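 active = mean inhibition above a cutoff equal to the average over all tested compounds plus one standard deviation, cut at about 70% in these data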;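 note: 0% = DMSO with VP16-transfected cells and 100% = DMSO with cells lacking VP16; higher means less reporter light so more repression of VP16 activity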). The conditions noted are these: CHO-S GAL4-VP16 luciferase reporter, at 3.98 µM, hits give high values.
A short description of experiment [19]: StAR promoter reporter inhibitors, counter-screen for LRH-1 inverse agonist project, cell-based, luminescence, high throughput (AID 651611; in the data active = inhibition above about 28%). As to conditions: StAR promoter luciferase reporter counterscreen, at 3.6 µM, hits give high values.
For experiment [20], the target named is Nuclear receptor subfamily 5 group A member 2 (Homo sapiens) (UniProt O00482). Put plainly: LRH-1 (NR5A2) inverse agonists, retest, confirmation, cell-based, luminescence (AID 651613; in the data active = inhibition above about 42%;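 note: HEK293T cells co-transfected with LRH-1 and StAR promoter luciferase reporter; 0% = vehicle wells and 100% = parental cells lacking receptor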). As to conditions: cell-based LRH-1 luciferase reporter, inverse agonism; at 3.6 µM; hits give high values.
Experiment [21] addresses Steroidogenic factor 1 (Homo sapiens) (UniProt Q13285). Put plainly: SF1 (NR5A1) inverse agonists, counter-screen for LRH-1 inverse agonist project, cell-based, luminescence, high throughput (AID 651614; in the data active = inhibition above about 44%;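 note: cells cotransfected with StAR promoter reporter and SF1 expression vector; 0% = vehicle on cells with receptor and 100% = vehicle on cells lacking receptor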). As to conditions: cell-based SF1 luciferase reporter, at 3.6 µM, hits give high values.
A short description of experiment [22]: VP16 transactivation reporter inhibitors, counter-screen for LRH-1 inverse agonist project, cell-based, luminescence, high throughput (AID 651615; in the data active = inhibition above about 33%). As to conditions: Gal4-VP16 luciferase reporter cells, at 3.6 µM, hits give high values.
The nature of experiment [23]: Gal4-VP16 luciferase reporter inhibitors, counter-screen for COUP-TFII antagonist project, cell-based, luminescence, HEK293 (AID 687007; in the data active = inhibition above about 13%). The conditions noted are these: at 8.5 µM, hits give high values.
The target of experiment [24] is COUP transcription factor 2 (Homo sapiens) (UniProt P24468). The experiment is described as follows: NR2F2 transcriptional activity inhibitors, confirmation, cell-based, luciferase reporter, HEK293, triplicate (AID 687008;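 active = mean inhibition over three repeats above a set limit taken from the earlier primary screen, cut at about 38% in these data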;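 note: 100% = cells given the luciferase reporter alone without the COUP-TF2 vector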). As to conditions: HEK293 NGFI-A luciferase reporter, luminescence; at 8.5 µM; hits give high values.
COUP transcription factor 2 (Homo sapiens), sequence (P24468 whole entry, looked up): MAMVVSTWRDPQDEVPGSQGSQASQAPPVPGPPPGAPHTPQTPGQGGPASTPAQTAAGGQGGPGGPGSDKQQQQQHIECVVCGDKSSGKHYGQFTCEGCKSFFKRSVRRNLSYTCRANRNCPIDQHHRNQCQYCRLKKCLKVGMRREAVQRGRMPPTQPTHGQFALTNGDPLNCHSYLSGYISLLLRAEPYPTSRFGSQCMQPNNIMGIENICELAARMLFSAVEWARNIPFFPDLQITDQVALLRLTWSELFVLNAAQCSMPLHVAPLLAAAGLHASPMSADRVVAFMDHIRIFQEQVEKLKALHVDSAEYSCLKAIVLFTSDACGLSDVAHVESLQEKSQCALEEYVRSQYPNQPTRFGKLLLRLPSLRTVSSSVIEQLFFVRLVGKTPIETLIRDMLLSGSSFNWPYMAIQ

Protein phosphatase methylesterase 1 (Homo sapiens), sequence (Q9Y570 whole entry, looked up): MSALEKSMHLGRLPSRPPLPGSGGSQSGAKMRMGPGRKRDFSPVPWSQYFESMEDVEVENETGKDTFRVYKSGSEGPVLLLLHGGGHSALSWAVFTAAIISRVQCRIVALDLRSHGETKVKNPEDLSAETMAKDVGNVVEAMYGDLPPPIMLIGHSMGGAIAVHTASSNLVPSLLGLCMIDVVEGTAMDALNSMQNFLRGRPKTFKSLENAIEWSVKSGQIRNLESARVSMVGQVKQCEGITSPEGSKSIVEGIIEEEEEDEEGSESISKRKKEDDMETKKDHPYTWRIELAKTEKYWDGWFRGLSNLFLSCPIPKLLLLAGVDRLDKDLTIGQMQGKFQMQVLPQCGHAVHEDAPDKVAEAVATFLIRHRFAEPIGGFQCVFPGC
Peroxisome proliferator-activated receptor gamma (Homo sapiens), sequence (P37231 whole entry, looked up): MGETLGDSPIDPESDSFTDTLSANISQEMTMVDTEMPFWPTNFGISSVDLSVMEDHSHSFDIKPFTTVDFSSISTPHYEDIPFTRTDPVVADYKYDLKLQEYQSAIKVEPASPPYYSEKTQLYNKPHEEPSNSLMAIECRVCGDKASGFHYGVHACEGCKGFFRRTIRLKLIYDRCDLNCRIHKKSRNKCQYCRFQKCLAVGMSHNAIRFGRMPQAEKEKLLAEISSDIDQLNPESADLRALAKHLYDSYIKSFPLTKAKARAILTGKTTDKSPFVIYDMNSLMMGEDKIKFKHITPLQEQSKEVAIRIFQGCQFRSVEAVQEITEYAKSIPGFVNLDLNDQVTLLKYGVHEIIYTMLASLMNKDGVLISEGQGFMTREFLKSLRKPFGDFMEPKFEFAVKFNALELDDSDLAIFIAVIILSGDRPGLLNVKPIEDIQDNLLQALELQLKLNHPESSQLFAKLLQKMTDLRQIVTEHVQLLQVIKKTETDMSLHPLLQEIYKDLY
Peroxisome proliferator-activated receptor gamma (Homo sapiens) + Nuclear receptor coactivator 3 (Homo sapiens), sequence (P37231 whole entry, looked up): as above
Peroxisome proliferator-activated receptor gamma (Homo sapiens) + Nuclear receptor coactivator 3 (Homo sapiens), sequence (Q9Y6Q9 whole entry, looked up): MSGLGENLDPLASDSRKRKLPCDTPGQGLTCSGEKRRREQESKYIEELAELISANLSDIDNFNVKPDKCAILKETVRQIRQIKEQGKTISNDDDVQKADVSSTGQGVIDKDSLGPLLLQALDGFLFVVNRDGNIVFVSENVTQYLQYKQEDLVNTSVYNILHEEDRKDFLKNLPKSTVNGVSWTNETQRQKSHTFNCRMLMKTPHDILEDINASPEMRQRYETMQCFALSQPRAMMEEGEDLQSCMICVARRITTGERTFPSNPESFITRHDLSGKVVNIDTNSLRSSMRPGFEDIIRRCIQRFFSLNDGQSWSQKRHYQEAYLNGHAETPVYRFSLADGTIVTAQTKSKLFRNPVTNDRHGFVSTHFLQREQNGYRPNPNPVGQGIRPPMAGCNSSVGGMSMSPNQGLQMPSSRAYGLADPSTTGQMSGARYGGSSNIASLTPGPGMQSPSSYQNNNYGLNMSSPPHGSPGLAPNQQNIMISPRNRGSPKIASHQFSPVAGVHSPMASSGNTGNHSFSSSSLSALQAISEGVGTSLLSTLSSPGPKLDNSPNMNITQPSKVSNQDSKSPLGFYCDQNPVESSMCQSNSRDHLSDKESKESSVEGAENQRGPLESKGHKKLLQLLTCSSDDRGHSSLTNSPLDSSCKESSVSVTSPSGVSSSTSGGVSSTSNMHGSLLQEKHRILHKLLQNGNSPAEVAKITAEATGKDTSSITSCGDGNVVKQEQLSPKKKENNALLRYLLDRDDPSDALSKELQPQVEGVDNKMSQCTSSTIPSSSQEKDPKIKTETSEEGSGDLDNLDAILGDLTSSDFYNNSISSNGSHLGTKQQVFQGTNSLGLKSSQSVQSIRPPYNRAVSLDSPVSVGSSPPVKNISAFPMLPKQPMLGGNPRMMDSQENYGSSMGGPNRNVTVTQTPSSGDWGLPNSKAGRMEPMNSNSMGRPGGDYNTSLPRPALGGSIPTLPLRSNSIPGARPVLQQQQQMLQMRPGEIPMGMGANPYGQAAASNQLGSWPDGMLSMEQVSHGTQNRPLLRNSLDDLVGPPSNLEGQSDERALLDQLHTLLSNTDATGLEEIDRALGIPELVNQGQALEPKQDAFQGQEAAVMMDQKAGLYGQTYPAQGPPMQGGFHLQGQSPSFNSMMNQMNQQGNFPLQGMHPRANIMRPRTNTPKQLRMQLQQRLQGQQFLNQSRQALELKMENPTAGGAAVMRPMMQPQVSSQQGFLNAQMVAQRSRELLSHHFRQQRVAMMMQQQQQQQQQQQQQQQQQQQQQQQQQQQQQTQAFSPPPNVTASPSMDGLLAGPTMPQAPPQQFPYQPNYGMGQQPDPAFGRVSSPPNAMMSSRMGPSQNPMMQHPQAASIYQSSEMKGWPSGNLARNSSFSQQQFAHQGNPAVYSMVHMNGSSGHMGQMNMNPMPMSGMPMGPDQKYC
Nuclear receptor subfamily 5 group A member 2 (Homo sapiens), sequence (O00482 whole entry, looked up): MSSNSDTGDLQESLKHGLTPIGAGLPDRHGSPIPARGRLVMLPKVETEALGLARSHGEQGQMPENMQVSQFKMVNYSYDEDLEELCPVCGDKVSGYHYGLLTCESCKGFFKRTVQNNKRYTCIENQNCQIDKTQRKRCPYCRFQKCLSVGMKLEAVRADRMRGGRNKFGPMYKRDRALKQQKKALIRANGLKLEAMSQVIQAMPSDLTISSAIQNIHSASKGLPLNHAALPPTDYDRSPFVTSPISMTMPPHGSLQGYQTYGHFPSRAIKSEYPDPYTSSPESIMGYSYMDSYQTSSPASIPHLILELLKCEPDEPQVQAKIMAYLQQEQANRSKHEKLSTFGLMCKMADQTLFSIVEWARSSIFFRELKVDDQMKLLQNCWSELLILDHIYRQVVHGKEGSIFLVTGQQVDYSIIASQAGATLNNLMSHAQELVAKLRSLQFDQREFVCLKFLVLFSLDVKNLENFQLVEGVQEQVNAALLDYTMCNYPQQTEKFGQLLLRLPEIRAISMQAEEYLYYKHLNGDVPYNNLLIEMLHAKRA
Photoreceptor-specific nuclear receptor (Homo sapiens), sequence (Q9Y5X4 whole entry, looked up, the tested form may be a part): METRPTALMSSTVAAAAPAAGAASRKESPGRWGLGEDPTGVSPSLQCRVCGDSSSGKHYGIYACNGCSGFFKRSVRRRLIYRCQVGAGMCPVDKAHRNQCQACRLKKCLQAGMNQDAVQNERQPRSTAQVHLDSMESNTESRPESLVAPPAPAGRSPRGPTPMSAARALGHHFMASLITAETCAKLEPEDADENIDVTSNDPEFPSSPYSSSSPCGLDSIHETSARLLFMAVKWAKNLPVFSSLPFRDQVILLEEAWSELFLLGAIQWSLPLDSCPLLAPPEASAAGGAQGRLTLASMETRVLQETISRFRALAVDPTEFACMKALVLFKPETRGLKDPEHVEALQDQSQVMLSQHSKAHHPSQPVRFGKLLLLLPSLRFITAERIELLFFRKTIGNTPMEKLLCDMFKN
Steroidogenic factor 1 (Homo sapiens), sequence (Q13285 whole entry, looked up, the tested form may be a part): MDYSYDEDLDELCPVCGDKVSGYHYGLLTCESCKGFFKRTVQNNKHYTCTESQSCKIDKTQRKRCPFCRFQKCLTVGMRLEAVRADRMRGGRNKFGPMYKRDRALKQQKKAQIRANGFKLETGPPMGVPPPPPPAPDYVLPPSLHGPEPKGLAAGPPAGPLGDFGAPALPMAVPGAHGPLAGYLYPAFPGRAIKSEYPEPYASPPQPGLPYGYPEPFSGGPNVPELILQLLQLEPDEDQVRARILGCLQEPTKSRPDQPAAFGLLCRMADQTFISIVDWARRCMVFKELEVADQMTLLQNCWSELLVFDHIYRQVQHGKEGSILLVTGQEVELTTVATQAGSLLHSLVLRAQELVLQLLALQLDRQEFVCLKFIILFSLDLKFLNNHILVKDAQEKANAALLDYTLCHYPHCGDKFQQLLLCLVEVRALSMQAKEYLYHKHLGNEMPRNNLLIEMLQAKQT
Nuclear receptor coactivator 3 (Homo sapiens), sequence (Q9Y6Q9 whole entry, looked up, the tested form may be a part): as the sequence (Q9Y6Q9 whole entry, looked up) above

In the case of `Cc1cc(/C=C2/C(=O)NC(=O)N(Cc3ccco3)C2=O)c(C)n1-c1ccc(C(=O)O)cc1`, the activation in experiment [1] was 5.24%. Moreover, the inhibition in experiment [2] was -26.4%; in experiment [3], 36.5% (active).
In the case of `CC(C)CCOP(N)(=O)Oc1ccccc1Cl` (centres undefined), in experiment [4], the inhibition is 42.3% (active).
As to `O=P(CCl)(Nc1ccccc1)C(Cl)(Cl)Cl` (centres undefined), the inhibition in experiment [4] is 45.2% (active).
Regarding `COc1cc(-n2c(=S)[nH]c3ccc(C)cc3c2=O)c(Cl)cc1Cl`, the activation in experiment [5] was 24.6% (active); in [6], 12.2%; in [7] it was 12.4%. In addition, the inhibition in [8] is 37.6% (active).
For `COc1ccc(CN2CCN(c3ccccc3F)CC2)c(OC)c1`, the inhibition was -8.64% in experiment [9] and 4.55% in experiment [10].
Consider `O=C(CN1CC=C(c2ccccc2)CC1)Nc1c(Cl)cccc1Cl`, for which the inhibition in [4] is 28.2% (active).
Take `CC(=O)c1ccc2c(c1)C1C(Cl)C(Sc3ccccc3[N+](=O)[O-])CC1C(c1ccccc1[N+](=O)[O-])N2` (centres undefined): the inhibition in experiment [4] is 20.4%.
Take `O=C(CF)NC(Nc1cccc2cccnc12)C(Cl)(Cl)Cl` (centres undefined): the inhibition in experiment [4] is 53% (active).
Consider `CSC1=NP(=S)(SC)N(C)c2nc3n(c21)CCC3` (centres undefined), for which the results for the activation in [5], in experiment [6] and in experiment [7] were 51.6% (active), 33.3% (active) and 35.7% (active), respectively.
Turning to `CCCCCCCCCCCCn1ccc(=N)cc1`, the inhibition in experiment [11] is 62.6% (active); in experiment [12], 46.8% (active); in [13], 67.6% (active); in [14] it was 78.8% (active); in experiment [15], 53.8% (active); in experiment [16], 78.9% (active). Besides, the inhibition in experiment [17] is 99.7% (active); in experiment [18] it was 86.7% (active); in experiment [19], 74.4% (active); in [20] it was 101% (active); in [21], 92.7% (active); in [22], 89.8% (active). Besides, the inhibition was 14.2% (active) in experiment [23] and 76.4% (active) in [24].
As to `Cc1ccc(S(=O)(=O)N2CCCCC2)cc1NC(=O)CN1CC=C(c2ccccc2)CC1`, the inhibition in experiment [4] was 85.5% (active).
Still for that read-out and setting: with `CN(C)C1(c2nnnn2CCOC(=O)Nc2ccc(Cl)cc2)CCCCC1` the figure was 25%.
In the case of `CC(=O)c1ccc2c(c1)C1C(Cl)C(Sc3ccccc3[N+](=O)[O-])CC1C(c1ccccc1)N2` (centres undefined), the inhibition in [4] is 23.8%.
